MITF inh: inhibitors of human MITF | O75030 | AlphaScreen MITF homodimerization, bead proximity signal | inhibition, % at 2.6 µM | hit rate 0.91% among 650,000; in the data active = inhibition above about 50%;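 also: 0% = vehicle wells with protein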
Target sequence (O75030 whole entry, looked up): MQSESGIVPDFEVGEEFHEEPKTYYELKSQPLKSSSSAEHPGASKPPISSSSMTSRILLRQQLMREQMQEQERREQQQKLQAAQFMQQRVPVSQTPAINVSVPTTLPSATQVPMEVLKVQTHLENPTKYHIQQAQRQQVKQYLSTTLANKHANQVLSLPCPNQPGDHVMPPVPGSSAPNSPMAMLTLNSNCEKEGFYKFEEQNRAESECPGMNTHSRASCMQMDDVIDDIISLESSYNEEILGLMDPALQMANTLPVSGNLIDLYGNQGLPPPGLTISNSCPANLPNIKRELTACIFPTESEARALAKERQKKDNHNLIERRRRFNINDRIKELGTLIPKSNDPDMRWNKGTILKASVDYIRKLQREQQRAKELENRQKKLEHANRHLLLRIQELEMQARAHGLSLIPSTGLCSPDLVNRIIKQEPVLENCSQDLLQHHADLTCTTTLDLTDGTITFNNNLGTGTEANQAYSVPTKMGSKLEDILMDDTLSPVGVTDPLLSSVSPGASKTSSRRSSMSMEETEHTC
TEAD-YAP inh: TEAD-YAP interaction inhibition | hit rate 1.4% among 640,000 | inhibition, % at 9.12 µM | HEK-TIYL cells, TEAD-Gal4/YAP UAS-luciferase luminescence; in the data active = inhibition above about 32%;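 also: 0% = median of test compound wells and 100% = reference inhibitor wells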
GPR151 ag: activators of human GPR151; PathHunter beta-arrestin GPR151 cells, luminescence; Q8TDV0; hit rate 1% among 650,000; AID 1508602; activation, % at 11.2 µM; in the data active = activation above about 4.9%;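 also: 0% = median of compound wells and 100% = cells with positive control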
FBW7 act: human FBW7 E3 ligase activation, primary screen | Q969H0 | AlphaScreen FBW7–phospho-cyclin E peptide binding, activator screen | normalized activity (activation), % at 26.1 µM | hit rate 0.13% among 650,000; in the data active = normalized activity above about 1.9%;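 also: purified mutant Fbw7 with reduced substrate affinity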
The depositor's hits bear a star. Sampled rows, rich in hits. Any-hit rate of the full collection: about 3.5%.

SMILES	MITF inh	TEAD-YAP inh	GPR151 ag	FBW7 act
O=C1CSc2nnc(-c3cccs3)n21	12.2	3.6	-1.3	0.2
COc1ccc(C2=NN(C(=O)CCCC(=O)O)C(c3ccccc3F)C2)cc1 (stereo not drawn)	8.1	8.0	2.5	0.1
Fc1ccc(-n2ncc3c(N4CCCCCC4)ncnc32)cc1	8.2	27.7	1.8	0.7
Nn1c(SCc2cc(=O)oc3cc(O)c(O)cc23)nnc1-c1ccncc1	85.2*	-5.7	0.3	-0.7
c1ccc(-n2cnc3c(NCc4nc5ccccc5[nH]4)nc(Nc4ccc5ncccc5c4)nc32)cc1	1.4	15.9	-2.6	23.4*
CCC(=O)N(C1=C(NC)C(=O)c2ccccc2C1=O)C(C)C	-10.1	85.0*	-1.6	-0.1
O=C(NCc1nc2ccccc2[nH]1)c1csc(Nc2ccc(N3CCOCC3)cc2)n1	-8.2	3.0	-1.9	-0.1
CC1=C(C(=O)OCc2ccccc2)C(c2ccc(N(C)C)cc2)C2=C(CC(c3ccccc3)CC2=O)N1 (stereo not drawn)	7.6	-6.2	1.1	-0.2
COC(=O)CCCN1C(=O)c2cccc3c(N4CCOCC4)ccc(c23)C1=O	-4.3	53.1*	-0.1	0.3
COc1ccc(CN2CCN(CC3CC3)CC2CCO)c(C)c1C (stereo not drawn)	-8.7	-2.2	0.0	-0.1
c1cc(CNc2ccc3ncc(-c4ccc5c(c4)OCO5)n3n2)ccn1	5.3	50.4*	-0.2	-0.4
Fc1ccc2nc(-c3nc4ccc(-c5ccncc5)cc4[nH]3)[nH]c2c1	10.6	-21.9	3.0	2.6*
CCC(CC)NC(=O)c1cc([N+](=O)[O-])ccc1N1CCOCC1	3.5	8.9	0.9	0.0
COc1cc(C=C(C#N)C#N)ccc1OC(=O)c1cccs1	3.1	-0.6	-1.0	0.2
CCOC(=O)CN1C(=O)Nc2ccc(Br)cc2C1c1ccccc1 (stereo not drawn)	13.7	7.4	0.5	0.6
CN(CCC#N)C(=O)COC(=O)c1ccc(Br)o1	14.9	9.1	-1.0	0.8
COc1cccc2c1OC1(CCN(C(=O)Cc3ccc(F)cc3)CC1)OC2	4.4	-0.2	1.9	0.0
CCOc1ccc(C2C(C(=O)OC)=C(C)NC3=C2C(=O)CC(c2ccc(OC)c(OC)c2)C3)cc1OC (stereo not drawn)	-1.2	40.6*	-0.5	-0.1
CCOc1cc(/C=N/NC(=O)c2cc(O)c(O)c(O)c2)ccc1O	82.0*	-4.5	0.9	0.3
O=C(O)c1cc2c([nH]c1=O)CCCC2	6.1	1.2	0.8	-0.1
O=C(Nc1ccc2oc(-c3cccc(I)c3)nc2c1)c1ccc(-c2cccc([N+](=O)[O-])c2)o1	-6.4	2.4	-1.1	0.3
CCc1cc2cc3c(cc2nc1SCC(=O)NC(C)(C)C)OCO3	13.0	38.0*	1.7	0.1
CC(C(=O)Nc1ccncc1)c1ccc([N+](=O)[O-])cc1 (stereo not drawn)	-0.4	33.4*	3.9	1.0
NC(=O)c1c(NC(=O)/C=C/c2cccc([N+](=O)[O-])c2)sc2c1CCCC2	3.2	-10.0	1.2	-0.1
COC(=O)CSc1nnc(CNC(=O)c2cccs2)n1C	23.6	-4.2	0.0	0.0
COc1ccc(CNC(=O)C(C)Oc2cccc(C)c2C)cc1 (stereo not drawn)	9.3	-6.2	-0.2	0.1
O=C1CN(C(=O)COC(=O)CCN=C2NS(=O)(=O)c3ccccc32)c2ccccc2N1	-13.0	3.2	0.7	0.0
O=[N+]([O-])c1ccc(Cc2nnc(-c3ccc(Cl)cc3Cl)o2)cc1	11.2	51.7*	-0.2	0.4
c1cc(-c2ccnc(Nc3ccc(-n4cnc(N5CCOCC5)n4)cc3)n2)cc(N2CCOCC2)c1	-6.6	43.0*	0.9	0.2

Compound activity from PubChem BioAssay.
